Hits are enriched below; roughly 0.38% of the tested compounds scored in any of these assays.
EPAC2 antag: antagonists of human EPAC2. Potency, µM (titrated, usually from 114 µM), most hits filed as inhibitors. EPAC2 GEF exchange of Rap1B-BODIPY-GDP, fluorescence. AID 720708. Q8WZA2. actives 0.18% (n = 360,000); further: nearly all actives have a fitted effect of over 45% in size
Target sequence (Q8WZA2 whole entry, looked up): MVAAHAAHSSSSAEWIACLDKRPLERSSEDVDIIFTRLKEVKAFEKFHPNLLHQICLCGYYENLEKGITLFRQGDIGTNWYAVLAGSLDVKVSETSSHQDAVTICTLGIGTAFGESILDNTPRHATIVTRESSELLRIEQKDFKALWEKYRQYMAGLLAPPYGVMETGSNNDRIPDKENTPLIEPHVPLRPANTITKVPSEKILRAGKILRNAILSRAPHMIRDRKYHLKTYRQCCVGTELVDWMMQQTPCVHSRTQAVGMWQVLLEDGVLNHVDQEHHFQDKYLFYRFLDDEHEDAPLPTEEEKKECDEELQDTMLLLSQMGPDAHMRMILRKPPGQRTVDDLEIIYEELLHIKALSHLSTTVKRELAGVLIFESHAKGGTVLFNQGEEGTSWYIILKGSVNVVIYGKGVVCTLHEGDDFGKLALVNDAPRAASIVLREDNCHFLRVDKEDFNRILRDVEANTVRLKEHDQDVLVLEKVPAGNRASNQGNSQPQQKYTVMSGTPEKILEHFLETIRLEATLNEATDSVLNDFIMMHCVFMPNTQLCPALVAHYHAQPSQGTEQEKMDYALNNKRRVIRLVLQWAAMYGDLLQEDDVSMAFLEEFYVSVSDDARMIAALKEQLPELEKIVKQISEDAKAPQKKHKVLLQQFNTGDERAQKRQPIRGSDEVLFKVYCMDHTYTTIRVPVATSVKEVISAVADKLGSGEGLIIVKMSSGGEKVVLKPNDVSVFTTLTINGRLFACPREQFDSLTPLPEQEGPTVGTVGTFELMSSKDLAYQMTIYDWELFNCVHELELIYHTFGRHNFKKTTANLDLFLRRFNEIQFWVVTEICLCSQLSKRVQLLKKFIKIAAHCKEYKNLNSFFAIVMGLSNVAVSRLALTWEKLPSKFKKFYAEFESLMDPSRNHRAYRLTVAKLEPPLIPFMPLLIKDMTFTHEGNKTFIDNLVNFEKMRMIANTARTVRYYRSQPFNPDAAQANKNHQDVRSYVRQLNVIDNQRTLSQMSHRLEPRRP
EPAC2 ag: EPAC2 (human) agonism | Q8WZA2 | EPAC2 activation, biochemical qHTS; response scale: 100% = 6.5 mM cAMP response | Potency, µM (top dose mostly 154 µM), usual class: activators | actives 0.079% (n = 360,000) | AID 720711; further: nearly all actives have a fitted effect of over 50% in size
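Fluorescence exchange assay: 100 nM EPAC2 with 250 nM RAP1B-BODIPY-GDP and 50 uM GDP; compounds tested as a concentration-titration series (qHTS). Loss of Rap1-bound BODIPY-GDP fluorescence read at 480/540 nm; data normalized to 6.5 mM cAMP.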
EPAC1 antag: antagonists of human EPAC1 | EPAC1 GEF assay, Rap1b-BODIPY-GDP exchange fluorescence | Potency, µM (doses to about 115 µM), actives largely listed as inhibitors | actives 0.14% (n = 360,000); further: nearly all actives have a fitted effect of over 50% in size
EPAC1 ag: EPAC1 (human) agonism; O95398; EPAC1 agonist qHTS, biochemical assay; response scale: 100% = response to 6.5 mM cAMP; Potency, µM (series often up to 154 µM), usual class: activators; actives 0.073% (n = 360,000); AID 720707; further: nearly all actives have a fitted effect of over 60% in size
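EPAC1 100 nM, Rap1B–BODIPY-GDP 250 nM, unlabeled GDP 50 uM; compound titration; 5 min RT; kinetic read ex480/em540 at 5-min intervals ×30 min; data normalized to 6.5 mM cAMP agonist control.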
Each line names hits and unclear results; the compound was inactive in the other large screens. The call rests on the fitted dose curve; in most records, active means well fitted curve in the direction sought with a large enough effect; inconclusive means small, poorly fitted or top-dose-only effect, or another doubt; inactive means no such curve, though single readings can be large; an effect the other way counts as inactive or inconclusive.

CNc1c2cccc(C)c2nc2c(C(=O)NCCN(C)C)cccc12	none
CN1\C(=C/C=C/C=C/C=[N+](C)C)C(C)(C)c2ccccc21	EPAC1 ag 56µM
CN(Cc1ccccc1)C(=O)CN1CCN(S(=O)(=O)c2ccc(Cl)c(Cl)c2)CC1	none
O=C1CC(c2ccccc2)c2ccccc21 (stereo not drawn)	none
Cc1ccc(O)c(C(=O)c2cc(C#N)c(=O)n(-c3nccs3)c2)c1	EPAC2 ag 112µM, EPAC1 ag 40µM
O=C(Nc1ccc2nc(-c3ccc4nc[nH]c4c3)[nH]c2c1)c1cccs1	EPAC2 antag 50µM, EPAC2 ag inconclusive
Cc1ccccc1NC1=C/C(=N\S(=O)(=O)c2cccs2)c2ccccc2C1=O	none
Cc1c(OCC(=O)Nc2cccnc2)ccc2c3c(c(=O)oc12)CCC3	none
O=C(NCc1ccccc1)C1Cc2c(-c3ccc4c(c3)OCO4)ccnc2O1 (stereo not drawn)	none
COc1ccc(S(=O)(=O)N2CCC(C(=O)NN3CCCCC3)CC2)cc1	none
CC1CCCN(c2nc3ccccc3nc2C(C#N)S(=O)(=O)c2ccccc2)C1 (stereo not drawn)	EPAC1 ag 56.2µM
CCCN1C(=O)c2ccccc2NC1c1ccc(OC)cc1OC (stereo not drawn)	EPAC2 antag 31.6µM
Cc1ccc(F)c(S(=O)(=O)NC(=O)C2(C)CCN2C(=O)C2(c3ccc(Cl)cc3)CCC2)c1 (stereo not drawn)	EPAC2 antag 45µM
O=c1oc(C2(O)CCCCC2)cc2ccc(-c3ccc4[nH]ccc4c3)cc12	none
CC(/C=C1\SC(=S)N(NC(=O)c2ccc(C)cc2)C1=O)=C\c1ccccc1	none
O=C(N/N=C/c1ccccc1O)c1cccc(C(F)(F)F)c1	EPAC1 antag 7.9µM
COc1cc(Br)cc(C(=O)N2CCc3ccccc32)c1OC	EPAC2 antag 35µM
CC1=NN(c2ccc(C)cc2)C(=O)/C1=C/c1ccc(-c2cc([N+](=O)[O-])ccc2O)o1	EPAC1 antag inconclusive
O=C(c1ccc(C(=O)N2CCCc3ccccc32)s1)N1CCCc2ccccc21	none
COc1ccccc1N1N=C(C(=O)c2ccccc2)C2C(=O)N(c3ccc(Br)cc3)C(=O)C21 (stereo not drawn)	EPAC2 antag 44.7µM, EPAC1 antag inconclusive, EPAC1 ag inconclusive
O=C1c2ccccc2C(=O)N1Cc1ccco1	none
O=C1NC(=S)S/C1=C\c1cc(Cl)ccc1Cl	EPAC2 antag 56.2µM, EPAC1 antag inconclusive
CN1/C(=C/C=C(C#N)C#N)C(C)(C)c2ccccc21	EPAC2 ag 112µM
O=C1c2cccc3c(O)ccc(c23)C(=O)N1c1ccc(Cl)cc1	EPAC2 ag 112µM, EPAC1 ag 100µM
CCOc1ccc(-n2cnc3scc(-c4ccc(OC)c(OC)c4)c3c2=O)cc1	EPAC2 antag 50µM
CC(=O)NCCNc1nc2cc(-c3ccsc3)sc2c(=O)n1C	EPAC1 antag inconclusive
CC(C)CC1C(=O)N(Cc2cn(CCC3OCCO3)nn2)CCS(=O)(=O)N1Cc1ccc(-c2cccc(N(C)C)c2)cc1 (stereo not drawn)	none
Oc1ccc(C2=Nn3c(nnc3-c3ccco3)SC2)cc1O	EPAC2 antag inconclusive, EPAC1 antag 45µM
Cn1ccc2ccc(C3=CC(=O)C[C@H](c4ccc(F)cc4)C3)cc21	none
CC(/C=C1\SC(=S)N(NS(=O)(=O)c2ccccc2)C1=O)=C\c1ccccc1	EPAC2 antag 50µM, EPAC1 antag 40µM
CC1(C(=O)NS(=O)(=O)c2ccc3c(c2)CCO3)CCN1C(=O)C1(c2ccc(Cl)cc2)CCC1 (stereo not drawn)	EPAC2 antag inconclusive, EPAC1 antag 50µM
Cc1ccc(C)c2nc3sc(C(=O)N4CCCc5ccccc54)c(N)c3cc12	EPAC2 ag 112µM, EPAC1 ag inconclusive
O=[N+]([O-])c1cc(-c2ccccc2)cc([N+](=O)[O-])c1O	EPAC2 antag 56µM, EPAC1 antag inconclusive
O=C(Nc1ccc2nc(-c3ccccc3)[nH]c2c1)c1cccs1	none
CC1CCCCC1NC(=O)COC(=O)c1c2c(nc3ccccc13)/C(=C/c1ccco1)CC2 (stereo not drawn)	EPAC1 antag 45µM
CC(C)C[C@H](NC(=O)C1(c2ccccc2)CCN(C(=O)OC(C)(C)C)CC1)C(=O)N1CCC[C@H]1C(=O)O	EPAC2 antag 79.4µM, EPAC1 antag inconclusive
O=C1NN(c2cccc(Br)c2)C(=O)/C1=C/c1ccc(-c2cc([N+](=O)[O-])ccc2O)o1	EPAC2 antag 40µM
COc1ccc(C(=O)Nc2nc(-c3ccc([N+](=O)[O-])cc3)c(-c3ccc(OC)cc3)s2)cc1	EPAC2 ag 100µM, EPAC1 ag 112µM
CCOc1ccc(S(=O)(=O)N2CCN(C(=O)c3cc(C4CC4)nn3-c3ccccc3)CC2)cc1	none
O=C(Cc1ccccc1Cl)Nc1ccc(S(=O)(=O)Nc2nccs2)cc1	EPAC2 antag 1µM
CC1CCCCC1NC(=O)CN1CCN(S(=O)(=O)c2ccc(Br)s2)CC1 (stereo not drawn)	none
Cc1cc2c(=Cc3ccc(N(C)C)cc3)c3ccccc3n2[n+]1C	none
O=C1c2cccc3c(N4CCCCC4)ccc(c23)C(=O)N1CCO	none
O=S(=O)(c1ccc(NC(=S)N/N=C/c2ccc(O)c(O)c2)cc1)N1CCOCC1	EPAC1 antag inconclusive
Cc1ccc(N=C2NC(=O)/C(=C/C=C/c3ccco3)S2)cc1	EPAC1 antag 56.2µM
O=c1c(/C=C(\O)c2ccccc2)nc2ccccc2n1-c1ccccc1	EPAC2 ag 100µM, EPAC1 ag 100µM
O=C(CN1C(=O)NC(Cc2ccccc2)C1=O)Nc1ccc(F)c(Cl)c1 (stereo not drawn)	none
CC(=O)Nc1ccc(N2C(=O)c3cccc4c(O)ccc(c34)C2=O)cc1	EPAC2 ag 112µM, EPAC1 antag inconclusive, EPAC1 ag 89.1µM
Cc1cc(NS(=O)(=O)c2ccc(Nc3nc(-c4sc(N)nc4C)cs3)cc2)no1	EPAC2 antag 31.6µM, EPAC1 antag inconclusive
COc1cc(-c2cc(C(=O)Nc3c(Cl)cc(Cl)cc3Cl)c3ccccc3n2)cc(OC)c1OC	none
COc1cc2c(c(OC)c1OC)C(c1ccccc1C)CC(=O)O2 (stereo not drawn)	EPAC2 antag inconclusive
O=C(NCC(c1ccco1)N1CCCCC1)c1cccnc1 (stereo not drawn)	none
Cc1c(Br)c(O)c(Br)c(O)c1/C=N/n1c(-c2ccccc2)n[nH]c1=S	EPAC1 antag 56µM

Compound activity: PubChem, National Center for Advancing Translational Sciences (NCATS)
